# The whole screen tested about 65,000 compounds, of which about 2,100 (3.2%) showed an effect of 50% or more. The median lay at about -52%. This excerpt belongs to a sample that is enriched for strong results.
# Tested on: Plasmodium falciparum
# Assay: Screen against P. falciparum Asexual Blood Stage (ABS), at 5uM
# Format: functional, Dd2
# Details: tested at 5 uM
row,Structure (SMILES),INHIBITION [%]
1,CN(Cc1ccc(N(C)C)cc1)C(=O)c1cc2c([nH]c1=O)CCCC2=O,50.8
2,COc1ccc(CNCc2ccnc(N3CCCCC3)c2)cc1OC,-9.72
3,Cc1noc(C)c1CN1CCC2(CCN(Cc3cccc(F)c3)CC2)C1,67.9
4,Cc1cc(C[C@@H]2CCC[C@H]2NCc2cccc(F)c2F)on1,-58.5
5,O=C(O)CN1CCC(F)(F)C2(CCN(c3ccccc3)C2)C1 (stereo not given),67.6
6,Cc1cc(CN2CCN(C(=O)NC(C)c3cccnc3)CC2)no1 (stereo not given),49.7
7,CNc1cccc(C2CCCN(C(=O)c3cscn3)C2)n1 (stereo not given),-9
8,CCN(CC)c1ccc(NS(=O)(=O)c2cnn(C)c2)cn1,-98.6
9,CC(OCC1CC1)C(=O)Nc1cccc(C(=O)Nc2ccncc2)c1 (stereo not given),-140
10,Cc1ccc(CN2C[C@@H]3COC[C@]3(COc3ccc(C#N)cn3)C2)o1,-45.3
11,CS(=O)(=O)N1CC2(CCN(CC3CCCCC3)C2)Cc2ccccc21 (stereo not given),-36.9
12,Cc1ccsc1CN(Cc1ccccn1)CC(C)C,-56.9
13,Cc1nccn1CCC1CCCCN1Cc1ccc2c(c1)OCCO2 (stereo not given),46.4
14,CCO[C@H]1C[C@@H](O)C12CCN(C(=O)CC(F)(F)F)CC2,-105
15,CN(C)CCN(CC1CCCO1)S(=O)(=O)NCc1ccccc1 (stereo not given),62
16,COc1ccc(C2CCCN2C(=O)NCCCn2cccn2)cc1 (stereo not given),-90.4
17,O=S(=O)(C1CC1)N1CCC2(COCc3cnc(NCC4CC4)nc32)C1 (stereo not given),-35.7
18,Cc1nc[nH]c1CN1CCCC12CCN(c1nc3ccccc3s1)CC2,24.2
19,Cc1nc(CN(C)CC2CCCN(CCc3ccc(Cl)cc3)C2)n(C)n1 (stereo not given),54.3
20,COc1ccc(-c2cccc3c2OC(CN)C3)cc1F (stereo not given),62.6
21,CCS(=O)(=O)N1CCc2nc(N3CCCC3)nc(N(C)C)c2CC1,-19.4
22,c1cncc(COCc2n[nH]c3c2CN(Cc2ccco2)C3)c1,-89.3

row,Structure (SMILES),INHIBITION [%]
1,O=C(CCN1CCOCC1)NC1CCCN(CC2CCCCC2)C1 (stereo not given),-80.2
2,O=C(N1CCCCC1)N1CCN(CC(O)c2ccccc2)CC1 (stereo not given),-4.34
3,Cn1ccnc1SCCNC1CCN(c2nc3ccccc3s2)CC1,59.7
4,CSc1ccc(CNC(c2ccc(F)cc2)c2nccn2C)cc1 (stereo not given),-107
5,CCc1noc(C2CCCCN2C(=O)c2nnc3ccccc3n2)n1 (stereo not given),65.5
6,c1cn(-c2ccc(N3CCC(NC4CC4)CC3)cc2)cn1,18.4
7,COc1ccc2[nH]cc(-c3ccnc(NC4CCCC4)n3)c2c1,58.8
8,COc1ccc(CCN(C)CCS(=O)(=O)c2ccc(Cl)cc2)cc1OC,-7.75
9,Cc1nc(N2CCOCC2)nc2c1CCN(Cc1ccsc1)CC2,-79.9
10,CN1CC2(CCN(Cc3ccoc3)CC2)COc2ccccc2S1(=O)=O,61.9
11,CCN(C)C(=O)CCN(C)Cc1cnc(C)s1,-125
12,Cc1cc(-c2cnc(N3CCC(O)CC3)nc2C(C)C)on1,13.7
13,CNC(=O)[C@H]1C[C@H]2CN(C(=O)NC(C)C)C[C@@H]1O2,-50
14,CNS(=O)(=O)c1ccc(CNC(=O)Nc2cn[nH]c2)cc1,-94.2
15,c1cnn(CCC2CCCCN2Cc2cnc(C3CCCCC3)nc2)c1 (stereo not given),-9.85
16,CC(C)c1ncc2c(n1)CN(Cc1nnc(Cc3ccccc3)o1)CC2,-45.2
17,COCC(=O)NCc1cc(=O)n2c(n1)CN(C)CCC2,-101
18,Cc1cccc(CN2CCCC3(Cc4ccccc4CNC3=O)C2)n1 (stereo not given),-31.3
19,COc1ccc(-c2cn(CCn3c(C)cc(C)nc3=O)nn2)cn1,-102
20,CN1C(Cn2cccn2)C[C@@H]2CN(C(=O)c3cccc(C#N)c3)CC[C@@H]21 (stereo not given in full),-95.8
21,CN(C)C1CC2(CCN(C(=O)NC3CC3)CC2)c2ccccc21 (stereo not given),-42.2
22,CN(C)c1ccc(C(=O)N(CCO)CC2CC2)c(F)c1,-93.3

row,Structure (SMILES),INHIBITION [%]
1,CCNC(=O)CCN1CCCC1c1cccc2c1OCCO2 (stereo not given),52.7
2,CCCC1CCCN(C(=O)Nc2ccc(F)c(C(N)=O)c2)CC1 (stereo not given),-46
3,O=C(CNCC1(O)CCCN(Cc2cccc(F)c2F)C1=O)NC1CC1 (stereo not given),-93.9
4,CCOC(=O)c1ccccc1NC(=O)CN(C)Cc1ccccc1Cl,8.05
5,CCC[C@@H]1CN(C(=O)c2cc3ccccc3cc2O)C[C@H]1N(C)C,52.8
6,COc1ccc(CNCc2c(C(C)C)nn(C)c2OC)cn1,60.8
7,CC(=O)Nc1c(C)noc1C=Cc1ccc(S(=O)(=O)N2CCCC2)cc1,11.8
8,CN(C)CCn1ccnc1C1CCCN(c2cc(N)ncn2)C1 (stereo not given),-52.8
9,Cc1cccc(C(C(=O)N2CC(Oc3ccccc3F)C2)N(C)C)c1 (stereo not given),2.84
10,Cc1ccc(CNCC2CCN(CCO)CC2)cc1,13
11,Cc1nc(NS(=O)(=O)c2cccc(F)c2C)no1,-25.8
12,N#Cc1ccnc(NCc2cc3n(n2)CCCN(C(=O)C2CCC2)C3)c1,-89.1
13,CC(=O)N1CCCC(c2nc(N(C)C)ncc2-c2cccc(F)c2)C1 (stereo not given),-1.35
14,Cc1cc(C(=O)NCc2ccc(N3CCN(C)CC3)nc2)c(C)s1,-56.2
15,CC(C)CC(=O)N1CC(=O)c2sc(Nc3ccc(F)cc3F)nc2C1,-30.6
16,Cc1cccn2c(CC(=O)N3CCC(CCn4cccn4)CC3)cnc12,-1.65
17,CC(C)CCc1nc(CNCC2CCCN2c2cccnn2)cs1 (stereo not given),67.4
18,O=S(=O)(c1cccs1)N1CC[C@H]2[C@H]1CCN2CC1CC1,57.7
19,CCN1CCC2(C=C(C(=O)N(C)C)c3ccccc32)CC1,-0.272
20,COc1c(C)cnc(CN2CCC(N(C)C(=O)C(C)OC)CC2)c1C (stereo not given),-7.99
21,Cc1cc(C(=O)NC2CCc3c(ccc(=O)n3CCN(C)C)C2)no1 (stereo not given),-24
